Reference: PubChem BioAssay (Tox21)
Records with an inconclusive call do not appear. Entries that show only a call come without a potency. Activity calls are given as the source filed them. The call rests on the fitted dose curve; in most records, active means well fitted inhibition curve with a large enough effect in the repeat runs; inconclusive means weak or mixed curves; inactive means flat fitted curve, though single readings scatter.

assay: qHTS assay to identify small molecule HDAC inhibitors (AID 1259364); conditions: HCT-116 HDAC-Glo I/II luminescence, 2 h; series mostly up to 92.4 µM; further: nearly all actives have a fitted effect of over 45% in size
From the text: U.S. Tox21 Program National Center for Advancing Translational Sciences [NCATS] NIH Chemical Genomics Center [NCGC] U.S. Environmental Protection Agency [EPA] National Institutes of Environmental Health Sciences [NIEHS] National Toxicology Program [NTP] U.S. Food and Drug Administration [FDA] Tox21 Assay Overview: Histone deacetylases (HDACs) are a group of epigenetic enzymes that regulate gene expression by histone deacetylation. HDACs are capable of introducing epigenetic modifications and such aberrations contribute to the onset and progression of several human diseases, thus making HDACs a popular therapeutic target. For identifying endogenous class I/II HDAC inhibitors a homogenous, luminogenic HDAC I/II cell based assay was used to measure the relative activity of class I and II HDACs from cells. Wild type HCT-116 cells were used to screen Tox21 libraries for identifying class I/II HDAC inhibitors.
Tox21 Assay Protocol Summary: HCT-116 cells were dispensed at 1,500 per well in 5uL of culture medium into white solid bottom 1536-well plates (Greiner Bio-One, Monroe, NC) using a Multidrop Combi (Thermo Scientific, Waltham, MA) dispenser. The assay plates were incubated at 37 C and 5% CO2 for an overnight, and then 23nL of compounds dissolved in DMSO and positive control were transferred using a Pintool station (Wako, San Diego, CA). The assay plates were incubated at 37C and 5% CO2 for 2hr. After compound treatment, 4uL of HDAC-Glo reagent (Promega Corporation, Madison, WI) was added to each well of the assay plates using Flying Reagent Dispenser (FRD, Aurora Discovery, San Diego, CA) and incubated the assay plates at room temperature for 30min. The luminescence signal was quantified using a ViewLux plate reader (Perkin Elmer, Shelton, CT).
Potency means the concentration at half of the fitted maximal effect.

Compound	Potency
O=[N+]([O-])C(Br)(CO)CO	inactive
CN1C(=O)C(O)N=C(c2ccccc2)c2cc(Cl)ccc21 (stereo not given)	inactive
Nc1nc(=S)[nH][nH]1	inactive
Nc1nc(N)nc(N)n1	inactive
c1cc2ccc3cccc4ccc(c1)c2c34	inactive
NCCCNCCCN	inactive
CCBr	inactive
O=C(O)COc1ccc(Cl)cc1	inactive
ClC=C(Cl)Cl	inactive
O=[N+]([O-])c1cc(C(F)(F)F)cc([N+](=O)[O-])c1Cl	inactive
COc1c(C(C)(C)C)cc([N+](=O)[O-])c(C)c1[N+](=O)[O-]	inactive
O=Cc1ccc(Cl)cc1Cl	inactive
ClP(Cl)(Cl)(Cl)Cl	inactive
N#CCC#N	inactive
Brc1ccc(Oc2ccccc2)cc1	inactive
CC(Cl)Cl	inactive
CCOC(=O)CBr	inactive
COc1ccc(-c2ccccc2)cc1NNC(=O)OC(C)C	inactive
CC(=O)NC1CCSC1=O (stereo not given)	inactive
O=C1NCN(c2ccccc2)C12CCN(CCCOc1ccc(F)cc1)CC2	inactive

Compound	Potency
O=[N+]([O-])c1ccccc1CCl	inactive
CCO[C@H]1O[C@@H]2OC3(C)CC[C@H]4[C@H](C)CC[C@@H]([C@H]1C)[C@@]24OO3	inactive
CCCCCCCCCC(=O)O[C@H]1CC[C@H]2[C@@H]3CCC4=CC(=O)CC[C@@H]4[C@H]3CC[C@]12C	inactive
CCOc1ccc(C(C)(C)COCc2cccc(Oc3ccccc3)c2)cc1	inactive
Clc1cccc(SC2CCNCC2)n1	inactive
CC(C)(Cl)[N+](=O)[O-]	inactive
C/C(=C\c1ccccc1)[N+](=O)[O-]	inactive
CC1C(=O)C[C@]2(C(C)C)C[C@H]12 (stereo not given in full)	inactive
CCOc1nc(F)cc2nc(S(=O)(=O)Nc3c(Cl)cccc3Cl)nn12	inactive
Clc1ccc(C(OCCN2CCCCC2)c2ccccc2)cc1 (stereo not given)	inactive
CCC(C)(NC(=O)c1cc(Cl)c(C)c(Cl)c1)C(=O)CCl (stereo not given)	inactive
CC(C)(C)C(O)C(Oc1ccc(Cl)cc1)n1cncn1 (stereo not given)	inactive
CCOP(=S)(Oc1ccc([N+](=O)[O-])cc1)c1ccccc1 (stereo not given)	inactive
Brc1ccccc1	inactive
O=Cc1ccc2c(c1)OCO2	inactive
C=CCCl	inactive
CCCCC(O)(Cn1cncn1)c1ccc(Cl)cc1Cl (stereo not given)	inactive
CN1[C@@H]2CC[C@H]1CC(OC(=O)c1cc(Cl)cc(Cl)c1)C2 (stereo not given in full)	inactive
CC1(C)CCC(Cc2ccc(Cl)cc2)C1(O)Cn1cncn1 (stereo not given)	inactive
O=[N+]([O-])c1ccc(F)c([N+](=O)[O-])c1	12.3 µM (active)
